Assays:
Experiment in all cases: PBM binding z-score (relative to random genomic background probes); higher = stronger binding; sequences stand for … in GC…GCGATTGACAGCGTAGAATGAAGG
[1] = test system: FXR:RXRa (NR concentration 270 nM, RXRa partner concentration 90 nM)
How it was run: (§1)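 Ligand-free nuclear receptor dimers were applied to custom Agilent 4×180K protein-binding microarrays whose double-stranded probes carried direct-repeat seeds, single-nucleotide variants, half-site ablations and random human genomic background sequences in 34-nt variable regions. Incubation lasted 1 h. Binding z-scores were computed against the random background probes from regression-normalized fluorescence.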

[2] = test system: LXRa:RXRa (NR concentration 270 nM, RXRa partner concentration 90 nM)
How it was run: as §1

[3] = test system: LXRa homodimer (NR concentration 270 nM)
How it was run: as §1

[4] = test system: LXRb:RXRa (NR concentration 270 nM, RXRa partner concentration 90 nM)
How it was run: as §1

[5] = test system: LXRb homodimer (NR concentration 270 nM)
How it was run: as §1

[6] = test system: PPARa:RXRa (NR concentration 270 nM, RXRa partner concentration 90 nM)
How it was run: as §1

[7] = test system: PPARg:RXRa (NR concentration 180 nM, RXRa partner concentration 90 nM)
How it was run: as §1

[8] = test system: PPARg:RXRa 270nM:90nM, anti-RXR (NR concentration 270 nM, RXRa partner concentration 90 nM)
How it was run: as §1

[9] = test system: PPARg:RXRa 30nM:10nM, anti-RXR (NR concentration 30 nM, RXRa partner concentration 10 nM)
How it was run: as §1

[10] = test system: PPARg:RXRa 90nM:30nM, anti-RXR (NR concentration 90 nM, RXRa partner concentration 30 nM)
How it was run: as §1

[11] = test system: PPARg:RXRa DBDmut IVT, anti-RXR (DBD mutation: RXRa K156A/R161A, NR concentration 270 nM, RXRa partner concentration 90 nM)
How it was run: as §1

[12] = test system: PPARg:RXRa IVT, anti-PPARg (NR concentration 270 nM, RXRa partner concentration 90 nM)
How it was run: as §1

[13] = test system: PPARg DBDmut:RXRa IVT, anti-PPARg (DBD mutation: PPARg1 K132A/R137A, NR concentration 270 nM, RXRa partner concentration 90 nM)
How it was run: as §1

[14] = test system: PPARg DBDmut IVT, anti-PPARg (DBD mutation: PPARg1 K132A/R137A, NR concentration 270 nM)
How it was run: as §1

[15] = test system: PPARg homodimer (NR concentration 180 nM)
How it was run: as §1

[16] = test system: PXR:RXRa (NR concentration 270 nM, RXRa partner concentration 90 nM)
How it was run: as §1

[17] = test system: PXR homodimer (NR concentration 270 nM)
How it was run: as §1

[18] = test system: RARa:RXR (NR concentration 270 nM, RXRa partner concentration 90 nM)
How it was run: as §1

[19] = test system: RARa homodimer (NR concentration 270 nM)
How it was run: as §1

[20] = test system: RARb:RXRa (NR concentration 270 nM, RXRa partner concentration 90 nM)
How it was run: as §1

Sequence	PBM binding z-score [1]	PBM binding z-score [2]	PBM binding z-score [3]	PBM binding z-score [4]	PBM binding z-score [5]	PBM binding z-score [6]	PBM binding z-score [7]	PBM binding z-score [8]	PBM binding z-score [9]	PBM binding z-score [10]	PBM binding z-score [11]	PBM binding z-score [12]	PBM binding z-score [13]	PBM binding z-score [14]	PBM binding z-score [15]	PBM binding z-score [16]	PBM binding z-score [17]	PBM binding z-score [18]	PBM binding z-score [19]	PBM binding z-score [20]
GCTGCTAGGTCAGGTTGGTTAGCTAACGGGTACG	1.06	0.689	-0.475	0.322	-0.199	1.24	0.149	0.709	-0.629	0.079	3.18	1.92	-0.902	-0.404	0.608	0.32	-0.467	0.712	-0.719	3.07
CCTTACGGGTCACTGACTGGTTATAGCATTTGGA	5.56	3.75	0.422	3.15	-0.0702	4.99	4.13	4.14	1.38	2.81	3.65	3.69	0.987	0.315	3.15	3.1	0.287	4.06	2.05	4.02
TTGCCTAGGTCATGCGGGCCAGTATAGTGTCGGC	4.05	2.72	0.0559	1.52	-0.792	3.42	2.01	2.28	-0.182	1.06	1.47	2.82	0.433	-0.575	0.753	1.39	-0.692	2.31	-0.448	3.82
TCTATCAGTTGATTAGGGCAACCGAAACAGCGGA	-0.144	0.15	-0.239	0.101	0.266	0.978	0.346	1.61	3.34	2.54	1.54	1.42	0.737	0.547	-0.273	0.154	-0.238	0.11	-0.12	0.747
GTACCAAGGTGAACAGGTCGTTGATGAGTAGGCG	0.658	0.647	-0.308	0.422	-0.997	2.34	1.64	1.88	0.3	1.02	1.79	3	-0.0563	-0.667	0.811	0.437	-0.13	1.38	-0.00415	2.09
ATCGAAAGGTCGAAGAGGTGAGTATACACCGTTT	4.26	3.51	-0.1	2.49	0.443	4.09	2.38	2.8	0.698	2.03	-0.0174	1.75	0.444	0.332	1.01	2.82	0.5	3.46	0.27	3.62
GCTATTAGTTGAACGGGCAACCGAATGATTCTCG	-0.438	-0.312	-0.165	-0.485	-0.496	-0.347	0.352	0.00975	-0.295	-0.0379	0.443	-0.481	-1.02	-0.0789	-0.518	-0.435	-0.664	-0.533	-0.461	0.14
